Experimental data taken from PubChem BioAssay.
The source made the active and inactive calls.

Assays:
[1] = small molecules captured by biotinylated probe aFSTL3 – biochemical, small-molecule microarray, fluorescence 635/667, stem cell growth factor project, primary screen (AID 1064); details: higher = more signal;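 further: measures binding of the biotinylated anti-FSTL3 antibody to printed compounds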
[2] = binders from COS7 lysate, DM2A8 probe, primary screen, torsin A project, cell lysate, small-molecule microarray, fluorescence 635/667 (AID 1065); details: higher = more signal, COS7 lysate expressing mutant human TOR1A
[3] = small molecules captured by biotinylated probe aFGF2 – biochemical, small-molecule microarray, fluorescence 635/667, stem cell growth factor project, primary screen (AID 1067); details: higher = more signal;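 further: measures binding of biotinylated aFGF2 protein to printed compounds on slides; z-score merges feature fluorescence and signal-to-noise across triplicate slides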
[4] = small molecules captured by biotinylated probe aFGF10 – biochemical, small-molecule microarray, fluorescence 635/667, stem cell growth factor project, primary screen (AID 1071); details: higher = more signal;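 further: score merges 667 nm spot intensity and signal to noise from triplicate slides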
[5] = molecular target: Neurogenic locus notch homolog protein 2 (Homo sapiens) (UniProt Q04721); experiment: small molecules binding Notch2 protein – biochemical, small-molecule microarray, 635 nm fluorescence, stem cell growth factors, primary screen (AID 1073); details: higher = more signal
[6] = molecular target: Pro-neuregulin-1, membrane-bound isoform (Homo sapiens) (UniProt Q02297); experiment: small molecules binding neuregulin-1 protein – biochemical, small-molecule microarray, fluorescence 635/667, psychiatric disease protein project, primary screen (AID 1075); details: NRG1 binding, 635 nm fluorescence, higher = more signal;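 further: score combines 667 nm spot fluorescence with signal to noise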
[7] = system: Neuregulin-1 EGF-like domain; experiment: small molecules binding NRG1 EGF domain – biochemical, small-molecule microarray, 635 nm fluorescence, primary screen (AID 1081); details: higher = more signal;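 further: binding of the protein to compounds printed on small-molecule microarray slides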
[8] = FRG1 expression reporter modulators in myotubes – cell-based, C2C12 myotubes, firefly/Renilla luciferase, luminescence, FRG1 inhibition for FSHD, primary screen (AID 1084); details: FRG1 promoter luciferase, higher = more signal, called active from +8 up or from −8 down
[9] = small molecules captured by biotinylated probe aFST – biochemical, small-molecule microarray, fluorescence 635/667, stem cell growth factor project, primary screen (AID 1086); details: higher = more signal;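 further: score merges 667 nm fluorescence with signal-to-noise of each printed compound spot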
[10] = binders of probe aHhip on microarray, primary screen, stem cell growth factor project, biochemical, small-molecule microarray, fluorescence 635/667 (AID 1087); details: higher = more signal;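 further: score merges spot fluorescence at 667nm with spot signal to noise ratio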
[11] = system: PRMT1 (protein arginine N-methyltransferase 1); experiment: small molecules binding arginine methyltransferase PRMT1 – biochemical, small-molecule microarray, 635 nm fluorescence, primary screen (AID 1088); details: higher = more signal;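 further: binding of Prmt1 protein to compounds spotted on small-molecule microarray slides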
[12] = growth effects on S. cerevisiae YJM789 – YJM789 clinical isolate, OD600, 24 h, basal, primary screen (AID 1089); details: higher = more signal, called active from +8 up or from −8 down;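 further: growth of clinical yeast isolate S. cerevisiae YJM 789 seeded 1000 cells per well; test concentration not given here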
[13] = S. pombe growth modifiers, basal conditions – strain 972, OD600, 24 h, no modulator, primary screen (AID 1090);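 further: basal condition with compound alone and no growth modifier present; test concentration not given here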; details: S. pombe 972 growth, higher = more signal, called active from +8 up or from −8 down
[14] = budding yeast growth modifiers under rapamycin – strain BY4716, OD600, 96 h, primary screen (AID 1091); further: test concentration not given here; details: S. cerevisiae BY4716 + rapamycin, higher = more signal, called active from +8 up or from −8 down
[15] = molecular target: Torsin-1A-interacting protein 2 (Homo sapiens) (UniProt Q8NFQ8); experiment: small molecules binding lysate-expressed LULL1 – cell lysate, human LULL1 lysate, 635/667 nm fluorescence, primary screen (AID 1092); details: small-molecule microarray, hLULL1 lysate binding, 635 nm fluorescence; higher = more signal;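 further: probe is lysate of COS7 cells overexpressing human LULL1; score merges per-feature 667 nm fluorescence with signal-to-noise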
[16] = optical density change of DRC41 E. coli – strain DRC41, OD650, 24 h, E. coli filamentation project, primary screen (AID 1093);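 further: MC1000 strain lacking acrAB efflux and sulA so SOS filamentation is blocked; test concentration not given here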; details: E. coli DRC41 growth, higher = more signal, called active from +8 up or from −8 down
[17] = probe aLefty2 binding to arrayed compounds – biochemical, biotinylated probe, 635/667 nm fluorescence, primary screen (AID 1094); details: small-molecule microarray, higher = more signal;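 further: score merges spot fluorescence near 667 nm with spot signal-to-noise ratio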
[18] = system: Noggin (protein binding on small-molecule microarray); experiment: small molecules binding Noggin protein – biochemical, 635/667 nm fluorescence, primary screen (AID 1095); details: 635 nm fluorescence, higher = more signal;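 further: score merges 667 nm feature fluorescence with signal to noise over triplicate slides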
[19] = molecular target: Neurogenic locus notch homolog protein 3 (Homo sapiens) (UniProt Q9UM47); experiment: small molecules binding NOTCH3 protein – biochemical, 635/667 nm fluorescence, primary screen (AID 1096); details: small-molecule microarray, 635 nm fluorescence, higher = more signal
[20] = probe aEGFR binding to arrayed compounds – biochemical, biotinylated probe, 635/667 nm fluorescence, primary screen (AID 1097); details: small-molecule microarray, higher = more signal;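 further: probe is a biotinylated anti-EGFR antibody binding compounds printed on slides; score combines fluorescence near 667 nm and signal to noise of each spot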

Pro-neuregulin-1, membrane-bound isoform (Homo sapiens), sequence (Q02297 whole entry, looked up, the tested form may be a part, canonical isoform): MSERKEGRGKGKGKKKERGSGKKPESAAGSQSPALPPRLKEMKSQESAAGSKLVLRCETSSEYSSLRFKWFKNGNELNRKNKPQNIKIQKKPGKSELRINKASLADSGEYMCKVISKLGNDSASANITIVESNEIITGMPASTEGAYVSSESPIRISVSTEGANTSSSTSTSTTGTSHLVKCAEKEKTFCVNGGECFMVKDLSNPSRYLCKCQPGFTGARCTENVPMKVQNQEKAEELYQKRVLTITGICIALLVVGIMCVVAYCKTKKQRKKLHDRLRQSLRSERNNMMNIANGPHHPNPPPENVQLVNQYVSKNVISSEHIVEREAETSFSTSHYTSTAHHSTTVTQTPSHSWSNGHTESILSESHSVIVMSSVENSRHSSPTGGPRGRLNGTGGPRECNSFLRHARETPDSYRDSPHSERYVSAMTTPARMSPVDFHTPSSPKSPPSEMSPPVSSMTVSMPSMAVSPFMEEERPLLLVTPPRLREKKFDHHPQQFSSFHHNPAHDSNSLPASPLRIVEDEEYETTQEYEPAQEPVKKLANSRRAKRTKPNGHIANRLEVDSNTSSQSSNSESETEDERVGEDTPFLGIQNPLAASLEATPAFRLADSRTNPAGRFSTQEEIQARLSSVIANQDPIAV
Torsin-1A-interacting protein 2 (Homo sapiens), sequence (Q8NFQ8 whole entry, looked up): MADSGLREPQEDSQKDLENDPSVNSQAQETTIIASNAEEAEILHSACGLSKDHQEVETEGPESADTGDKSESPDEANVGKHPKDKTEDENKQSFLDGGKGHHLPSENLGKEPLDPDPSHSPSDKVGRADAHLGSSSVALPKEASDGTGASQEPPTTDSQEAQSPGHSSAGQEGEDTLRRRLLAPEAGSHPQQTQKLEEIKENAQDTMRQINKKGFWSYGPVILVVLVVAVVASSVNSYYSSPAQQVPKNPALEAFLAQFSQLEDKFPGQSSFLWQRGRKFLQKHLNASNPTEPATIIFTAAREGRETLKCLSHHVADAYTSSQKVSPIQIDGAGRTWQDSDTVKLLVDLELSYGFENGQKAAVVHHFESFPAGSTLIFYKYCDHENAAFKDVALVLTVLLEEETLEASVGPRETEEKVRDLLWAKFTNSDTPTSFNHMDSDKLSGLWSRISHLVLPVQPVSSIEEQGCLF
Neurogenic locus notch homolog protein 2 (Homo sapiens), sequence (Q04721 whole entry, looked up, canonical isoform): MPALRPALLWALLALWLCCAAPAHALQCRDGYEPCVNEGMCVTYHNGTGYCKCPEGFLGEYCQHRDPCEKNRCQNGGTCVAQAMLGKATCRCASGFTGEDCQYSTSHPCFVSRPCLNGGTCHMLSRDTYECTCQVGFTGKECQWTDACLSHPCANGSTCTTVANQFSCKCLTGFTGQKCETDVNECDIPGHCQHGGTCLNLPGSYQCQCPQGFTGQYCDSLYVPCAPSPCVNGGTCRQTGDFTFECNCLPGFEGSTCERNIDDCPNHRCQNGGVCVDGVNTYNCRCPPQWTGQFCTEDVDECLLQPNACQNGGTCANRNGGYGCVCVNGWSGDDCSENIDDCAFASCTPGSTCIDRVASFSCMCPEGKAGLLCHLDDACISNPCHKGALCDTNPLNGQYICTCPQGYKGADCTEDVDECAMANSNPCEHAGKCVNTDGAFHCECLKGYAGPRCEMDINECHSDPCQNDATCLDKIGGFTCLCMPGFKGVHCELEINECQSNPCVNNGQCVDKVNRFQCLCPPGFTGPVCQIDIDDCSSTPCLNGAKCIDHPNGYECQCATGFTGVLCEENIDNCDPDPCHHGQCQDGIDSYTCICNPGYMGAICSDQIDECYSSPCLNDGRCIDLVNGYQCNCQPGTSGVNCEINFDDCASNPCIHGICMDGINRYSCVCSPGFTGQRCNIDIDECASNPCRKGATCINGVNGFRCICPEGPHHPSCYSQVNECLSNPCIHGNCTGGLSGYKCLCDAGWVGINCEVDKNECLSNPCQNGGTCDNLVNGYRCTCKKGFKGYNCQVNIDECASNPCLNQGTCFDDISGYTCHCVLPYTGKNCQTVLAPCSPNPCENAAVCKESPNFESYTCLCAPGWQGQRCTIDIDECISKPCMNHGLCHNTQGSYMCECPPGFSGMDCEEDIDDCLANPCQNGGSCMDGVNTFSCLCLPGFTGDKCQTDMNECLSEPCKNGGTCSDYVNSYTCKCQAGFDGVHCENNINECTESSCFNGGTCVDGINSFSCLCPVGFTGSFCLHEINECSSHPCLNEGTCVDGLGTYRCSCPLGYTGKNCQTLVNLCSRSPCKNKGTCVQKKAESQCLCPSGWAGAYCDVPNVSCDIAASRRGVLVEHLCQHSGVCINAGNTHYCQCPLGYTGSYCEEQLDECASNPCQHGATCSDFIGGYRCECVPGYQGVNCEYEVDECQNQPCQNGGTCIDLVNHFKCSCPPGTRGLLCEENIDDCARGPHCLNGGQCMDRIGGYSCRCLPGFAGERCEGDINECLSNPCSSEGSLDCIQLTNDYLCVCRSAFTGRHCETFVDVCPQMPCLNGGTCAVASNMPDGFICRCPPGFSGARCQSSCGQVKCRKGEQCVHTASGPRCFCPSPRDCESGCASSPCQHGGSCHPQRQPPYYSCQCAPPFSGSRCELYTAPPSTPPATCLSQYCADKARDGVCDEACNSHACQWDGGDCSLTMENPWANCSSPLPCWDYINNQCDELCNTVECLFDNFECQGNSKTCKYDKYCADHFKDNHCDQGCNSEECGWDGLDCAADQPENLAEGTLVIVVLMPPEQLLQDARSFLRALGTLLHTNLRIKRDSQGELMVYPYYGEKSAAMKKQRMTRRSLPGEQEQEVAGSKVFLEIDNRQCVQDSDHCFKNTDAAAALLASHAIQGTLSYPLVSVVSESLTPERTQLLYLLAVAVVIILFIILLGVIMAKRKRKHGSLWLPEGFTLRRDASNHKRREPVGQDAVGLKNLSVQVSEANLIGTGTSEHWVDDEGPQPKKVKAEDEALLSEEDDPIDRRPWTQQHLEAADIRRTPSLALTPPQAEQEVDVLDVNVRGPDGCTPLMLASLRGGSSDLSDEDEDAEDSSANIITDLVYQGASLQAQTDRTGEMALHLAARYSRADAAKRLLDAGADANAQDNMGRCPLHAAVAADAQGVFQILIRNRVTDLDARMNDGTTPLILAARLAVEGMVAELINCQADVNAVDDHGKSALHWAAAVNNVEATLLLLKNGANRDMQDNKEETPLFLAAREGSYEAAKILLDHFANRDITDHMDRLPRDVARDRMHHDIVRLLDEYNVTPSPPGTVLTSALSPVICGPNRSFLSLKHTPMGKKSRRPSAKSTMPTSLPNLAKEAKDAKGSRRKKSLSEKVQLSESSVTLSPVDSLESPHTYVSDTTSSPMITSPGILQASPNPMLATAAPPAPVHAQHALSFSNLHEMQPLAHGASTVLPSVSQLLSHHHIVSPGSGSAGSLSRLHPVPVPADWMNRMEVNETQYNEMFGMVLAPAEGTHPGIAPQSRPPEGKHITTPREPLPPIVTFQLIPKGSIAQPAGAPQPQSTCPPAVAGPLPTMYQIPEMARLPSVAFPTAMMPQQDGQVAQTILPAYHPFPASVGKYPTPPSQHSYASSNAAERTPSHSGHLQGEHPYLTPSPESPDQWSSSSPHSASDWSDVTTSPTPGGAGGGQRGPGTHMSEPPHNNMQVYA

Row | Compound | composite z-score [1] | composite z-score [2] | composite z-score [3] | composite z-score [4] | composite z-score [5] | composite z-score [6] | composite z-score [7] | z-score [8] | composite z-score [9] | composite z-score [10] | composite z-score [11] | z-score [12] | z-score [13] | z-score [14] | composite z-score [15] | z-score [16] | composite z-score [17] | composite z-score [18] | composite z-score [19] | composite z-score [20]
1 | COc1c(C)cc(-c2cc3c(c(CCc4ccccc4)n2)[Si](C(C)C)(C(C)C)OC3)cc1C | -0.496 | 1.49 | -0.125 | 0.358 | 0.364 | -0.355 | 0.578 | -0.14 (inactive) | 0.287 | -0.0346 | 1.42 | -0.819 (inactive) | -1.57 (inactive) | -0.618 (inactive) | 0.778 | 2.29 (inactive) | -0.0866 | 0.288 | 0.34 | 0.0068
2 | C=CCNC(=O)[C@@H]1[C@H]2C(=O)O[C@H](c3ccccc3)[C@H](c3ccccc3)N2[C@H](c2ccc(O)cc2)[C@@]12C(=O)Nc1ccc(C#Cc3ccc(OC)cc3)cc12 | -0.112 | 0.712 | 0.0356 | 0.69 | 1.46 | 0.489 | 1.16 | 0.606 (inactive) | 0.496 | -0.0672 | 1.54 | -0.147 (inactive) | -1.67 (inactive) | 2.97 (inactive) | 1.96 | 2.8 (inactive) | 0.0005 | 0.436 | 1.14 | -0.0019
3 | O=C1c2ccccc2C(=O)c2cc([C@H]3Oc4ccccc4S(=O)(=O)N4CCC[C@@H]34)ccc21 | 0.238 | -0.845 | -0.128 | -0.639 | -1.09 | -0.926 | -1.64 | -0.933 (inactive) | -0.167 | -0.353 | -1.02 | -1.31 (inactive) | -1.33 (inactive) | -0.462 (inactive) | -0.629 | 2.81 (inactive) | -0.276 | -0.566 | -0.259 | -0.196
4 | CCCC[C@@H](O)C1=C(C)C[C@H]2C(=O)N(C)C(=O)[C@H]2[C@H]1CO | -0.275 | -0.305 | -0.12 | 0.469 | 0.109 | 0.11 | -0.0165 | -0.645 (inactive) | -0.176 | -0.318 | 0.54 | -0.219 (inactive) | -1.6 (inactive) | -1.19 (inactive) | 1.31 | 2.68 (inactive) | -0.328 | 1.09 | 0.352 | -0.21
5 | CC(=O)NCCCC[C@@H]1NC(=O)[C@@H]2C[C@H](C(=O)O)[C@H](c3cccc(OCCO)c3)N2C1=O | -0.16 | 0.619 | -0.112 | 0.321 | 0.124 | 0.0677 | 1.31 | 0.356 (inactive) | 0.199 | -0.153 | 1.55 | 1.18 (inactive) | -0.201 (inactive) | 1.46 (inactive) | 0.654 | 0.809 (inactive) | -0.0846 | 1.6 | 0.58 | 0.0437
6 | CO[C@H]1O[C@H](CO)[C@@H](OC(=O)Nc2ccccc2)[C@H](OC(=O)Nc2ccc3c(c2)OCO3)[C@H]1OC(=O)Nc1ccc2c(c1)OCO2 | 0.381 | 0.45 | 0.128 | 0.7 | 1.29 | 1.61 | 1.23 | 4.5 (inactive) | 0.29 | -0.175 | 1.56 | 0.648 (inactive) | 0.494 (inactive) | 2.28 (inactive) | 2.8 | 2.75 (inactive) | 0.0789 | 0.128 | 1.06 | -0.0527
7 | CCOC(=O)C[C@H]1[C@H](OC(=O)c2cc3ccccc3oc2=O)[C@@H](NC(=O)c2ccccc2)c2cc(OCCCO)ccc2N1C(=O)Cc1ccc(OC)cc1 | -0.297 | 0.682 | -0.038 | 0.575 | 0.81 | 0.147 | -0.1 | -0.265 (inactive) | 0.514 | 0.0302 | -0.0867 | -0.196 (inactive) | -1.08 (inactive) | -0.846 (inactive) | 0.239 | 2.9 (inactive) | -0.0069 | 0.908 | 0.665 | -0.113
8 | C#CCOc1ccc(C[C@H]2C(=O)O[C@H](Cc3ccccc3)[C@H](/C=C/C3CC3)N2CC#C)cc1 | 0.372 | 0.259 | -0.14 | -0.118 | -0.487 | -0.13 | 0.141 | -4.41 (inactive) | -0.652 | -0.0074 | -0.746 | 1.35 (inactive) | -0.795 (inactive) | 0.519 (inactive) | 0.408 | 2.04 (inactive) | -0.139 | -0.493 | -1.74 | -0.206
9 | COc1ccc(CCNC(=O)[C@@]2(Sc3ccc(C)cc3)CC(=O)N(Cc3ccccc3)[C@@H]2c2ccc(CO)cc2I)cc1 | -1.07 | 0.461 | -0.187 | -0.111 | -0.0768 | 0.0114 | 0.388 | -1.58 (inactive) | -0.32 | -0.616 | 0.471 | 0.44 (inactive) | -1.66 (inactive) | 2.72 (inactive) | 1.87 | 0.485 (inactive) | -0.337 | -0.814 | -0.915 | -0.119
10 | C=CCNC(=O)[C@@H]1[C@H]2C(=O)O[C@H](c3ccccc3)[C@H](c3ccccc3)N2[C@H](c2ccc(O)cc2)[C@@]12C(=O)Nc1ccccc12 | -0.156 | 0.654 | -0.0521 | 0.0546 | -0.554 | 1.31 | 0.574 | 0.674 (inactive) | -0.0542 | -0.251 | 1.45 | 0.455 (inactive) | -1.32 (inactive) | 1.89 (inactive) | 2.8 | 2.14 (inactive) | -0.189 | 0.855 | 0.31 | -0.129
